Source: PubChem BioAssay
Smad3 inh: inhibitors of human Smad3 transcription factor binding; TR-FRET Smad3/Dy647-FoxH1 peptide binding, europium anti-His; inhibition, % at 25 µM; 0.29% of 88,000 active;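 active means compounds that reduce the energy-transfer binding signal between the protein and its labelled peptide by more than half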;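 further: 0% = Smad3 plus labelled peptide maximal FRET and 100% = peptide-only background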
ERa coact inh: blocks coactivator binding to human estrogen receptor alpha. P03372. TR-FRET ER-alpha LBD / SRC-1 peptide, estradiol-bound. inhibition, % at 25.6 µM. 1.7% of 86,000 active. AID 629; in the data active means inhibition above about 50%;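 further: 0% = receptor plus peptide control and 100% = peptide only without receptor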
ERa SRC1 pot: ER-alpha (human) coactivator binding potentiation. P03372. TR-FRET ERalpha-LBD/SRC-Cy5 coactivator binding, 2 h; 100 = basal binding, no effect. coactivator binding (% of control), % at 25.6 µM. 1.3% of 86,000 active. AID 639; in the data active means activity above about 200%;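 further: binding measured in presence of low estradiol as agonist stimulus; 0% = peptide alone without receptor and 100% = receptor with peptide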
ERb coact inh: ER-beta (human) coactivator binding inhibition; AID 633; Q92731; 1.3% of 86,000 active; inhibition, % at 25.6 µM; TR-FRET ER-beta LBD / SRC1-Cy5 peptide binding; receptor agonist-loaded with 1 µM estradiol;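 active means compounds whose percent inhibition of the receptor-coactivator binding signal exceeds about 50% in the single-dose screen, limit read from the data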;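 further: 0% = receptor plus peptide wells without compound and 100% = peptide-only wells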
Plk1 PBD FP: Plk1 (human) PBD binding inhibition; P53350; Plk1 PBD phosphopeptide binding, fluorescence polarization; inhibition, %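 (tested at about 20 µM)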; 0.13% of 97,000 active; in the data active means inhibition above about 34%, passing the limit was not always enough
Target sequence (P53350 whole entry, looked up): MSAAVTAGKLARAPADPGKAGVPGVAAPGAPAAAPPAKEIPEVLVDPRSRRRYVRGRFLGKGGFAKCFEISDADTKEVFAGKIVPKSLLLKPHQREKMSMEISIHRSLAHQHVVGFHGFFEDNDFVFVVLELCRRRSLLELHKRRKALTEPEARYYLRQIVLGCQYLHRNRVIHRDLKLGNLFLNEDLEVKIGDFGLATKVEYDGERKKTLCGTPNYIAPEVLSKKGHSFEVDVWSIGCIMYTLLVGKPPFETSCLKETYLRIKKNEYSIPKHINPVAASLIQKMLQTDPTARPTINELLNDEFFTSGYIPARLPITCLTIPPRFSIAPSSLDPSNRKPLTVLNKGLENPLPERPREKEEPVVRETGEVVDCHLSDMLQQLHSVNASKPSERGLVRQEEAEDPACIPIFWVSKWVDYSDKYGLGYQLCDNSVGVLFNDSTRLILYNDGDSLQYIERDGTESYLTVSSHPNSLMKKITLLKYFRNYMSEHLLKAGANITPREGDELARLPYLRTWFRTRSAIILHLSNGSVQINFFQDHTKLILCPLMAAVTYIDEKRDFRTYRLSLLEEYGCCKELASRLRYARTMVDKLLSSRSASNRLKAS
PLK1 inh: inhibitors of human PLK1 kinase | P53350 | recombinant PLK1 kinase, TR-FRET peptide phosphorylation | inhibition, % at 10 µM | 0.53% of 97,000 active | AID 619;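 active means inhibition of 50% or more in the single-concentration screen; inactive means inhibition below 50%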;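 further: 0% = DMSO max control and 100% = H-89 dihydrochloride min control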
* = called active by the depositor; . = no result shown; [ ] = dose if it differs, or a comment. Sampled rows, rich in hits. Any-hit rate of the full collection: about 3.3%.

SMILES	Smad3 inh	ERa coact inh	ERa SRC1 pot	ERb coact inh	Plk1 PBD FP	PLK1 inh
CCN1CNC(=S)N(c2cccc(C)c2C)C1	96*	-17	104	-6	-11	-6
Cc1nc(SCn2nnc3ccccc3c2=O)c2c(C)c(C)sc2n1	11	64*[fluorescence artefact?]	98	29	.	.
CCOC(=O)CC(=O)CSc1nc(N)c(C#N)c(-c2ccc(F)cc2)c1C#N	-10	-3	107	-9	31	-4
O=C(O)CCSC1=NCCN1	-18	.	.	.	.	.
C[C@@]12CCC(=O)C=C1CC[C@H]1[C@H]2[C@@H](O)C[C@]2(C)[C@@H]1CC[C@@]2(O)C(=O)COC(=O)C1CCCC1	28	.	.	.	.	.
CCCCC1C(=O)N(c2ccccc2)N(c2ccccc2)C1=O	-3	92*	16	83*[fluorescence artefact?]	.	.
CC(=O)NC12CC3CC(C1)CC(C(=O)OCC(=O)Nc1ncc(Cl)c(C)c1Cl)(C3)C2	3	74*[fluorescence artefact?]	49	60*	.	.
COc1ccc(NC2CC(=O)N(C(C)C)C2=O)cc1 (stereo not given)	2	-8	100	-5	10	54*
COc1ccc(-c2cc(C#N)nc(N3CCNCC3)n2)cc1	1	33	305*[fluorescence artefact?]	36	2	55*
O=C1CC(c2ccco2)CC(O)=C1C=Nc1cc(Cl)ccc1O (stereo not given)	-18	52*	130	48	-35	9
CN1[C@@H](c2ccccc2)CC(=NO)C[C@H]1c1ccccc1	-39	.	.	.	.	.
CSCCC(NC(=O)c1ccco1)C(=O)OCC(=O)Nc1sccc1C#N (stereo not given)	-2	56*[fluorescence artefact?]	43	54*	12	-14
Cc1ccc(S(=O)(=O)NCCn2c(C)cc3ccccc32)cc1	10	-14	376*	-7	2	-4
CN(C)CC(=O)N1c2ccccc2CCc2ccc(NC(=O)c3ccc(N)cc3)cc21	1	79*	36	69*[fluorescence artefact?]	8	-7
CCCCCNC(CC(=O)Nc1ccc(OC)cc1)C(=O)O (stereo not given)	8	-7	788*[fluorescence artefact?]	1	.	.
CCc1nn(CC(=O)NCCCN(CC)Cc2ccccc2)c(=O)c2cc3sccc3n12	-5	11	102	-8	0	5
COc1ccc(C(=O)NC2(C(F)(F)F)C(=O)Nc3c2c(=O)[nH]c(=O)n3CCc2ccc(OC)c(OC)c2)cc1 (stereo not given)	-10	-13	108	-6	8	-14
Cc1csc(C(C#N)C(=O)c2ccncc2)n1 (stereo not given)	8	32	65	63*	.	.
CCOC(=O)CSc1nnc(N)s1	15	-5	125	-9	15	14
ClC(=Nc1cccc2ccccc12)N(c1ccccc1)c1ccccc1	3	.	.	.	.	.
Nc1ncnc2c1ncn2C[C@@H](O)C(=O)O	1	.	.	.	.	.
CCOC(=O)C1=C(O)/C(=C\c2ccc(CNC(=O)C(=O)Nc3ccccc3)o2)N=C1C	1	81*	38	72*	-25	-7
CCOc1cccc(C(=O)Nc2cccc(-c3nnc(-c4ccc(C)cc4)o3)c2)c1	-22	68*[fluorescence artefact?]	158	60*[fluorescence artefact?]	2	-20
NCCCC(=O)N1c2ccccc2Sc2ccccc21	10	-1	110	-10	6	66*
Cc1ccccc1NC(=O)Cn1cnc2c1c(=O)n(C)c(=O)n2C	4	-9	97	62*	-1	-4
SMILES	Smad3 inh	ERa coact inh	ERa SRC1 pot	ERb coact inh	Plk1 PBD FP	PLK1 inh
COc1ccc(CN(C(=O)CSc2nnc(-c3ccccc3F)o2)c2ccc(F)cc2)cc1	-3	7	111	-5	-5	7
COc1ccc(Oc2ncnc3c2oc2ccc(Br)cc23)cc1	0	43	416*	30	.	.
CCC(Sc1nc(C)cc(=O)[nH]1)C(=O)Nc1nc2c(s1)CCCC2 (stereo not given)	1	-3	106	-2	-12	-14
CCCCC(CC)Cn1c2nc3ccccc3nc2c2c(=N)oc(C)nc21 (stereo not given)	-7	21	267*[fluorescence artefact?]	44	-14	-11
Cc1cccc(NC(=O)C2CCN(S(=O)(=O)c3c(C)nn(C)c3C)CC2)n1	3	2	114	57*	.	.
Cc1ccc(-n2nc3ccc(NC(=O)c4ccc5c(c4)OCO5)cc3n2)cc1	11	88*[fluorescence artefact?]	60	66*[fluorescence artefact?]	0	-4
NC(=O)c1sc2cc(C(F)(F)F)cnc2c1-c1cccs1	5	0	111	3	7	57*
Cn1cc(C(=O)NC2CCCCCCC2)c(=O)c2cc(S(=O)(=O)N3CCCC3)ccc21	9	44	73	11	.	.
CCCCOC(=O)c1c(C)oc2ccc(NS(=O)(=O)c3ccc4c5c(cccc35)C(=O)N4)cc12	15	45	54	53*	34	-8
O=S(=O)(c1ccc(Br)cc1)N1CCN(S(=O)(=O)c2ccc(Br)cc2)CC1	-2	.	.	.	.	.
NCCSS(=O)(=O)CCN	62*	.	.	.	.	.
c1cncc(-c2nn3c(Cn4nnc5ccccc54)nnc3s2)c1	20	-8	79	-10	-12	-6
CC(C)N1C(=O)CC(Nc2ccc(N3CCOCC3)cc2)C1=O (stereo not given)	-22	0	92	-10	18	1
O=C(Cn1c(=O)oc2cc(S(=O)(=O)N3CCCCCC3)ccc21)NC1CCCCC1	4	32	349*	38	-1	-2
O=C(Nc1ccccc1)c1ccc(CSc2ncccn2)cc1	.	.	.	.	-12	-8
CCCCNC(=O)Nc1ccon1	-3	-3	104	99*[fluorescence artefact?]	0	-12
NC1=NC(c2ccc(F)cc2)n2c(nc3ccccc32)N1 (stereo not given)	4	24	94	11	-29	2
O=C(CSc1nnc(-c2ccc(O)cc2)n1Cc1ccco1)c1ccccc1	-11	13	88	7	2	2
NS(=O)(=O)c1ccc(CCNC2CC(=O)N(CCc3ccccc3)C2=O)cc1 (stereo not given)	7	-2	107	66*	-26	-12
COc1ccc(-n2nnnc2SCC(=O)Nc2ccc3c(c2)OCCO3)cc1OC	-3	36	210*	24	-5	-8
O=C1c2ccccc2CN1CCNS(=O)(=O)c1ccc2ccccc2c1	10	-12	99	-4	-31	-8
N[C@@H]1[C@H](C(=O)O)[C@@H]2C=C[C@H]1C2	2	.	.	.	.	.
CN1CCC[C@H]1c1cccnc1.O=C(O)c1ccccc1O.O=C([OH2+])c1ccccc1O.O=C([OH2+])c1ccccc1O.O=C([OH2+])c1ccccc1O.[Cu]	97*	.	.	.	.	.
CC[C@@H](c1ccc2cc(O)ccc2c1)C(C)(C)C(=O)O	-12	.	.	.	.	.
Cc1ccccc1NC(=O)Cn1nnc(-c2ccc(N3CCOCC3)cc2)n1	-10	11	121	16	0	-14
COc1ccc2nc(NC(=S)N(C)C)sc2c1	-3	-7	65	-7	19	-13
O=C(Nc1nccs1)c1nc(-c2ccccc2)n(-c2ccccc2)n1	-1	-5	343*	4	-2	1
Cc1ccc(Cl)cc1N(Cc1ccc(C(=O)NCc2cccnc2)cc1)S(=O)(=O)c1ccccc1	.	.	.	.	7	-9
